Laboratory results: the supplement of paper PMC9262897, “Low-cost anti-mycobacterial drug discovery using engineered E. coli” (Nature Communications, 2022)
Structures can show the parent of a compound that is named as a salt. ± gives the standard deviation of the averaged measurements.

Legend:
Experiment in all cases: growth (OD600 after 10 h); higher = more growth (less inhibition)
[1] = tested on: E. coli TESEC Alr+ wild-type control; details: compound 0.1 mM; raw OD600 reference: median of DMSO wells 0.241, cell-free background 0.041
Experimental: (§1)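 TESEC Mtb Alr E. coli, or the Alr+ wild-type control, in 384-well plates with Prestwick library compounds at 0.1 mM and 1% DMSO, across arabinose induction levels of 1E3 to 1E7 nM. Growth is read as OD600 after 10 h at 37 °C in triplicate biological replicates.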

E. coli TESEC Mtb Alr [2] = details: compound 0.1 mM
Experimental: as §1

E. coli TESEC Mtb Asd = details: compound 0.1 mM
Experimental: (§2)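 TESEC E. coli strains in which the native enzyme is deleted and replaced by arabinose-inducible Mtb Asd, DapB, CysH or TrpD, each grown in its selective medium. Strains were screened against the Prestwick library at 0.1 mM and 1% DMSO in 384-well format at low and high arabinose induction. Growth is read as OD600 after 10 h in triplicate.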

E. coli TESEC Mtb DapB = details: compound 0.1 mM
Experimental: as §2

[3] = tested on: E. coli TESEC Alr+ wild-type control; details: compound 0.1 mM; raw OD600 reference: median of DMSO wells 0.49, cell-free background 0.052
Experimental: (§3)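 TESEC Mtb Alr E. coli (ΔaraC ΔtolC ΔentC Δalr ΔdadX, arabinose-inducible Mtb Alr) or the Alr+ wild-type control strain, grown in defined M9-fructose medium without D-alanine in 96-well plates with Prestwick library compounds at 0.1 mM and 1% DMSO. Low Alr induction is 0.1 µM arabinose and high induction is 10 mM arabinose.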

E. coli TESEC Mtb Alr [4] = details: compound 0.1 mM; remark: listed apart in the source
Experimental: as §3

[5] = arabinose 1000 nM, raw OD600 reference: median of DMSO wells 0.294, cell-free background 0.041
[6] = arabinose 10000 nM, raw OD600 reference: median of DMSO wells 0.264, cell-free background 0.041
[7] = arabinose 100000 nM, raw OD600 reference: median of DMSO wells 0.201, cell-free background 0.041
[8] = arabinose 1000000 nM, raw OD600 reference: median of DMSO wells 0.193, cell-free background 0.041
[9] = arabinose 10000000 nM, raw OD600 reference: median of DMSO wells 0.146, cell-free background 0.041
[10] = arabinose induction (level): High, raw OD600 reference: median of DMSO wells 0.331, cell-free background 0.041
[11] = arabinose induction (level): Low, raw OD600 reference: median of DMSO wells 0.417, cell-free background 0.041
[12] = arabinose induction (level): High, raw OD600 reference: median of DMSO wells […], cell-free background 0.041
[13] = arabinose induction (level): Low, raw OD600 reference: median of DMSO wells 0.227, cell-free background 0.041
[14] = arabinose 100 nM, raw OD600 reference: median of DMSO wells 0.413, cell-free background 0.052
[15] = arabinose 10000000 nM, raw OD600 reference: median of DMSO wells […], cell-free background 0.052

SMILES	growth [1]	growth (E. coli TESEC Mtb Alr [2]; [5])	growth (E. coli TESEC Mtb Alr [2]; [6])	growth (E. coli TESEC Mtb Alr [2]; [7])	growth (E. coli TESEC Mtb Alr [2]; [8])	growth (E. coli TESEC Mtb Alr [2]; [9])	growth (E. coli TESEC Mtb Asd; [10])	growth (E. coli TESEC Mtb Asd; [11])	growth (E. coli TESEC Mtb DapB; [12])	growth (E. coli TESEC Mtb DapB; [13])	growth [3]	growth (E. coli TESEC Mtb Alr [4]; [14])	growth (E. coli TESEC Mtb Alr [4]; [15])
CCCc1nc(C)c2c(=O)nc(-c3cc(S(=O)(=O)N4CCN(CC)CC4)ccc3OCC)[nH]n12 [Vardenafil]	0.148 ± 0.0033	0.221 ± 0.0081	0.26 ± 0.011	0.18 ± 0.0021	0.107 ± 0.0037	0.126 ± 0.0068	0.189 ± 0.02	0.238 ± 0.052	0.151 ± 0.0082	0.173 ± 0.018	0.55 ± 0.11	0.41 ± 0.0051	0.305 ± 0.014
O=C1c2c(O)ccc(O)c2C(=O)c2c(NCCNCCO)ccc(NCCNCCO)c21 [Mitoxantrone dihydrochloride]	0.355 ± 0.0023	0.3551 ± 0.0031	0.3438 ± 0.0024	0.3501 ± 0.0014	0.3506 ± 0.001	0.3496 ± 0.0028	0.36 ± 0.0066	0.3445 ± 0.0031	0.348 ± 0.0055	0.348 ± 0.0049	0.259 ± 0.051	0.231 ± 0.0097	0.292 ± 0.025
COc1ccccc1OCC(O)CO (centres undefined) [Guaifenesin]	0.238 ± 0.0069	0.306 ± 0.021	0.274 ± 0.0056	0.191 ± 0.0043	0.19 ± 0.0056	0.141 ± 0.0035	0.427 ± 0.031	0.377 ± 0.14	0.192 ± 0.013	0.228 ± 0.023	0.535 ± 0.093	0.408 ± 0.011	0.345 ± 0.015
NS(=O)(=O)c1cc(C2(O)NC(=O)c3ccccc32)ccc1Cl (centres undefined) [Chlorthalidone]	0.223 ± 0.0025	0.285 ± 0.012	0.255 ± 0.0039	0.193 ± 0.0099	0.168 ± 0.003	0.144 ± 0.0027	0.393 ± 0.037	0.462 ± 0.078	0.205 ± 0.016	0.208 ± 0.017	0.545 ± 0.05	0.415 ± 0.01	0.3322 ± 0.002
c1ccc2[nH]c(-c3cscn3)nc2c1 [Tiabendazole]	0.222 ± 0.014	0.275 ± 0.0031	0.253 ± 0.011	0.203 ± 0.021	0.188 ± 0.0046	0.15 ± 0.011	0.278 ± 0.085	0.326 ± 0.1	0.186 ± 0.003	0.192 ± 0.023	0.572 ± 0.075	0.408 ± 0.011	0.316 ± 0.015
CCCCCN(C)CCC(O)(P(=O)(O)O)P(=O)(O)O [Ibandronate sodium]	0.245 ± 0.0075	0.287 ± 0.01	0.25 ± 0.0058	0.196 ± 0.011	0.182 ± 0.0036	0.131 ± 0.0067	0.364 ± 0.022	0.448 ± 0.015	0.206 ± 0.0027	0.232 ± 0.035	0.462 ± 0.035	0.422 ± 0.01	0.358 ± 0.014
CCCN(CCC)S(=O)(=O)c1ccc(C(=O)O)cc1 [Probenecid]	0.226 ± 0.0059	0.254 ± 0.0078	0.261 ± 0.011	0.221 ± 0.047	0.153 ± 0.0022	0.159 ± 0.0038	0.346 ± 0.12	0.371 ± 0.07	0.232 ± 0.0066	0.223 ± 0.02	0.49 ± 0.048	0.4 ± 0.016	0.267 ± 0.0045
CCc1cccc(CC)c1NC(=O)CN(CC(=O)O)CC(=O)O [Etifenin]	0.2457 ± 0.00078	0.295 ± 0.011	0.276 ± 0.0042	0.231 ± 0.012	0.192 ± 0.011	0.146 ± 0.0052	0.29 ± 0.033	0.375 ± 0.09	0.179 ± 0.015	0.196 ± 0.003	0.603 ± 0.11	0.412 ± 0.012	0.338 ± 0.017
